Experimental data published in PubChem BioAssay (EPA / NIEHS).
The source made the active and inactive calls. How the source made its calls: active means hit-call score of the fitted dose curve at least 0.9, where 1 is the maximum; inactive means score below 0.9.

assay: ATG_ISRE_CIS: Attagene CIS-FACTORIAL HepG2 Assay for human Interferon Regulatory Factor 1 (IRF1) binding to an Interferon-Stimulated Response Element (ISRE) (AID 2282948); details: HepG2 ISRE cis-reporter (Attagene), mRNA transcription readout; actives raise or lower the signal
Method: ATG_CIS is a cell-based, multiplexed-readout assay that uses HepG2, a human liver cell line, with measurements taken at 24 hours after chemical dosing in a 24-well plate.ATG_ISRE_CIS is one of 52 assay component(s) measured or calculated from the ATG_CIS assay. It is designed to make measurements of mRNA induction, a form of inducible reporter, as detected with fluorescence intensity signals by Reverse transcription polymerase chain reaction (RT-PCR) and Capillary electrophoresis technology.Data from the assay component ATG_ISRE_CIS was analyzed into 1 assay endpoint. This assay endpoint, ATG_ISRE_CIS, was analyzed with bidirectional fitting relative to DMSO as the negative control and baseline of activity. Using a type of inducible reporter, measures of mRNA for gain or loss-of-signal activity can be used to understand the reporter gene at the transcription factor-level as they relate to the gene IRF1. Furthermore, this assay endpoint can be referred to as a primary readout, because this assay has produced multiple assay endpoints where this one serves a reporter gene function. To generalize the intended target to other relatable targets, this assay endpoint is annotated to the dna binding intended target family, where the subfamily is interferon regulatory factors.
Human liver HepG2 cells are transiently transfected with multiple reporter transcription units (MRTUs) in 6-well plates using FuGene 6 reagent (Roche; 3 ml FuGene/1 mg DNA). The MRTU constructs are regulated by a cis-regulating element (promoter). […] A major difference between the CIS and TRANS system is that in CIS activities of endogenous TFs are measured, whereas the TRANS assay evaluates changes in activities of exogenous, chimeric NR-Gal4 proteins. […] At the end of 24 hour incubation, total RNA was isolated using TriZol reagent (Invitrogen). The isolated RNA is then reverse-transcribed using oligo(dT) primer and Mo-MLV reverse transcriptase (Invitrogen) with DNAse I (Ambion) treatment for 30 min. The one-tenth of the produced cDNA was amplified by PCR using Taq DNA polymerase (Invitrogen) and two reporter sequence-specific primers. The PCR products were fluorescently labeled by primer extension with 6-arboxyfluorescein (6-FAM) 5'-labeled reporter sequence-specific primer (2 min at 95 C, 20 s at 68 C and 10 min at 72 C) and these products were digested with 5U of HpaI (New England Biolabs) for 2h at 37 C. The fragments were purified using Qiaquick PCR columns (Qiagen), analyzed on an ABI 3130xL genetic analyzer (Applied Biosystems) with peak positions identified by using a set of X-rhodamine (ROX)-labeled MapMarker1000 molecular weight standards (BioVentures). The raw capillary electrophoresis data was processed using Attagraph software (Attagene).

| Structure (SMILES) | outcome | AC50 |
| --- | --- | --- |
| CC(C)CC(O)Cc1ccccc1 (stereo not given) | inactive |  |
| CC(=O)OC(C)C | inactive |  |
| Nc1ccc(Oc2ccc(N)c(N)c2)cc1 | inactive |  |
| CC(CC=O)c1ccccc1 (stereo not given) |  | 56.1 µM (active) |
| OC1CCCCCCCCCCC1 | inactive |  |
| CCC(CC)C(=O)O | inactive |  |
| c1c[nH]cn1 | inactive |  |
| CC(=O)C=CC1C(C)=CCC(C)C1(C)C (stereo not given) | inactive |  |
| Cc1c(C)c([N+](=O)[O-])c(C(C)(C)C)c([N+](=O)[O-])c1C | inactive |  |
| C=CCOc1c(Br)cc(Br)cc1Br | inactive |  |
| CCCCCCCCCCCCCCCC(=O)OCC | inactive |  |
| O=c1[nH]nc(-c2ccc([N+](=O)[O-])o2)o1 | inactive |  |
| O=C1CCCCCCCCCCCCCCCO1 | inactive |  |
| c1ccc(CNCc2ccccc2)cc1 | inactive |  |
| CC/C=C\CCOC(=O)CCCCC | inactive |  |
| CCCCOCCOC(=O)COc1nc(Cl)c(Cl)cc1Cl | inactive |  |
| Cc1cc(C)c(C(=O)O)c(C)c1 | inactive |  |
| CCCCCCCCC(=O)OCC | inactive |  |
| CCCCCc1ccc(Cl)cc1 | inactive |  |
| Nc1ncn([C@@H]2O[C@H](CO)[C@@H](O)[C@H]2O)c(=O)n1 |  | 10.8 µM (active) |

| Structure (SMILES) | outcome | AC50 |
| --- | --- | --- |
| CC(C)(C)C1CCCCC1=O (stereo not given) | inactive |  |
| CCc1nccnc1C | inactive |  |
| O=c1c2ccccc2nnn1CCl | inactive |  |
| CCN(CC#N)c1cccc(C)c1 | inactive |  |
| CN(C)CCCN(C)C | inactive |  |
| N#CCc1ccc(Cl)cc1Cl | inactive |  |
| CCCCCCCC(C)=O | inactive |  |
| CCN(CC)c1ccc(C(=O)c2ccccc2C(=O)O)c(O)c1 | inactive |  |
| C=CCCCCCCCCC(=O)OCCCC | inactive |  |
| CC=CC(=O)N(CC)c1ccccc1C | inactive |  |
| c1ccc(-c2ccccn2)nc1 | inactive |  |
| CCCCCCCCCCc1ccccc1 | inactive |  |
| COC(=O)c1ccc2cc(C(=O)OC)ccc2c1 | inactive |  |
| O=C(O)c1cc2ccccc2nc1C(=O)O | inactive |  |
| CCOc1ccc(N)c([N+](=O)[O-])c1 | inactive |  |
| Cc1cccc(N)n1 | inactive |  |
| CC(C)=CCC[C@H](C)CCO | inactive |  |
| C1=CCCC1 | inactive |  |
| C(=CC=Nc1ccccc1)C=CNc1ccccc1 | inactive |  |
| CC(C)CCCC(C)CC=O (stereo not given) | inactive |  |
